From a collection of fitness landscapes (doi:10.1016/j.celrep.2020.107928)
The full ranking holds about 81,000 sequences; the median of “one-hybrid fitness for binding parS DNA” is about -0.17, and the highest 2% start at about 0.51. The list comes from a sample in which the highest values are over-represented; it also holds similar and randomly drawn sequences.

B1: Caulobacter ParB omega fusion; a variant is named by its letters at X, in order, B8GW30 (parent)
chain: MESVVVGEPGMSEGRRGLGRGLSALLGEVDAAPAQAPGEQLGGSREAPIEILQRNPDQPRRTFREEDLEDLSNSIREKGVLQPILVRPSPDTAGEYQIVAGERAWRAAQRAGLKTVPIMVRELDDLAVLEIGIIENVQRADLNVLEEALSYKVLMEKFERTQENIAQTIGKSXSHVANXMRLLXLPDEVQSYLVSGELTAXHARAIAAAADPVALAKQIIEGGLSVRETEALARKAPNLSAGKSKGGRPPRVKDTDTQALESDLSSVLGLDVSIDHRGSTGTLTITYATLEQLDDLCNRLTRGI

Variants of: B1
Experiment: one-hybrid fitness for binding parS DNA (scaled: cognate 1, non-cognate 0); higher = stronger binding
Details: with parS DNA site
Procedure, shortened: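 In E. coli USO, a HIS3 reporter with its site placed 19 bp from the promoter was used to select Caulobacter ParB variants randomised at four specificity codons. Growth lasted 48 hours at 37°C on histidine-free M9 containing 0.1 mM IPTG and 5 mM 3-AT. Fitness was taken as the log change in variant-to-wild-type read ratio from Illumina sequencing of pre- and post-selection plasmids, rescaled between the non-cognate and cognate sites.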

one-hybrid fitness for binding parS DNA, 0.229:
RAQF

one-hybrid fitness for binding parS DNA, 0.894:
RAQT

one-hybrid fitness for binding parS DNA, 0.911:
RAST

one-hybrid fitness for binding parS DNA, 0.908:
RKCC
RTRG

one-hybrid fitness for binding parS DNA, 0.806:
RKNC

one-hybrid fitness for binding parS DNA, 0.213:
RKYQ

one-hybrid fitness for binding parS DNA, 0.92:
RAGT

one-hybrid fitness for binding parS DNA, 0.809:
RAWT

one-hybrid fitness for binding parS DNA, 0.923:
RKDC

one-hybrid fitness for binding parS DNA, 0.459:
RASY
RLMN

one-hybrid fitness for binding parS DNA, 0.836:
RART

one-hybrid fitness for binding parS DNA, 0.272:
RKLM

one-hybrid fitness for binding parS DNA, 0.396:
RTRN

one-hybrid fitness for binding parS DNA, 0.925:
RKYC

one-hybrid fitness for binding parS DNA, 0.715:
RIIT

one-hybrid fitness for binding parS DNA, ≤ 0.2:
RKSH
RKHQ
RKLR
RKSD
DVNN
VNYS
PWEG
NNLY
VLIA
VPYR
LEDT
PHLT
MREY
RKNP
RKCD
RKCH
RKND
RKYR
RKDR
RKDF
IKIT
LFDR
IRTA
MSDQ
EAWR
DRKV
LAGW
RPIL
QIFK
ANVG
RTRQ
RTLQ
RTHP
RTLR
RTGH
DCRS
IAEG
SAYT
MHTF
PSYT
VTEN
NTYG
RTYQ
HADL
REPT
RPPT
RIPP
RIIK
RIPN
YDNV
FNSY
TSTS
SATQ
RMWK
RLRL
KRHS
PLTH
RACD
RAYR
MLRS
GTET
SSAG
DLPN
DGPD
NYGR
SRPW
LATK
AQEG
QIWY
RASQ
RARQ
RAGQ
RAGR
PKYV
APEG
FICL
GDRF
VNRI
QPAD
QAKR
PSVL
PTYM
RALK
RADR
RALQ
RADK
MCRN
QVLP
NHYR
EVTS
GHDR
HVTM
PTLD
TYDN
AAAL
LNIY
RLMD
RPMS
RMMD
RIMP
RMML

one-hybrid fitness for binding parS DNA, 0.324:
RAYM

one-hybrid fitness for binding parS DNA, 1.01:
RTHG
RCMS

one-hybrid fitness for binding parS DNA, 0.549:
RIPT

one-hybrid fitness for binding parS DNA, 0.21:
RKHM

one-hybrid fitness for binding parS DNA, 0.41:
RACN

one-hybrid fitness for binding parS DNA, 0.31:
RAQM

one-hybrid fitness for binding parS DNA, 0.737:
RKRC

one-hybrid fitness for binding parS DNA, 0.921:
RKLC

one-hybrid fitness for binding parS DNA, 0.852:
RACT

one-hybrid fitness for binding parS DNA, 0.604:
RCPT

one-hybrid fitness for binding parS DNA, 0.732:
RADT

one-hybrid fitness for binding parS DNA, 0.812:
RKSC

one-hybrid fitness for binding parS DNA, 1.03:
RMMS

one-hybrid fitness for binding parS DNA, 0.928:
RAHT

one-hybrid fitness for binding parS DNA, 0.45:
RTHN

one-hybrid fitness for binding parS DNA, 0.907:
RANT

one-hybrid fitness for binding parS DNA, 1.04:
RLMS
RIMS

one-hybrid fitness for binding parS DNA, 0.904:
RAYT

one-hybrid fitness for binding parS DNA, 0.264:
RIMH

one-hybrid fitness for binding parS DNA, 0.33:
RTGM

one-hybrid fitness for binding parS DNA, 0.281:
RKRM

one-hybrid fitness for binding parS DNA, 0.28:
RARF

one-hybrid fitness for binding parS DNA, 0.26:
RAHH

one-hybrid fitness for binding parS DNA, 0.379:
RIIN

one-hybrid fitness for binding parS DNA, 0.384:
RAWN

one-hybrid fitness for binding parS DNA, 0.215:
RAND

one-hybrid fitness for binding parS DNA, 0.223:
RAWH

one-hybrid fitness for binding parS DNA, 0.329:
RAHM

one-hybrid fitness for binding parS DNA, 0.997:
RTGG

one-hybrid fitness for binding parS DNA, 0.434:
RANN

one-hybrid fitness for binding parS DNA, 0.882:
RKHC

one-hybrid fitness for binding parS DNA, 0.232:
RCMP

one-hybrid fitness for binding parS DNA, 1.02:
RTLG
RTYG

one-hybrid fitness for binding parS DNA, 0.888:
RALT
